Test [1] concerns the target Transient receptor potential cation channel subfamily V member 1 (Homo sapiens) (UniProt Q8NER1). As to the kind of experiment: HTS Assay for Compounds that Act as Enhancers of the Vanilloid Receptor 1 (AID 488979). Also: 0% is about no effect. The gist of the method: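 Calcium influx kinetics via Fluo-8 (480/520 nm) in TRPV1-expressing cells, 2000/well cultured overnight at 35.5C. Compound-alone read 3 min (agonist phase), followed by EC20 capsaicin challenge for 2 min (enhancer phase).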

For test [2], the target named is Thyrotropin receptor (Homo sapiens) (UniProt P16473). As to the kind of experiment: qHTS Assay for Antagonists of the Thyroid Stimulating Hormone Receptor (AID 488980). Also: series mostly up to about 58 µM; 0% is about no effect. The gist of the method:
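HEK293 cells transfected with human TSHR, suspended in HEPES-buffered HBSS with 70 uM RO 20-1724, were treated with compounds plus TSH at EC80 (4 nM final). cAMP was measured by competitive HTRF (cryptate anti-cAMP antibody, cAMP-d2 acceptor).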
(qHTS replaces the single test concentration by a dilution series.)

For test [3], the target named is D(1A) dopamine receptor (Homo sapiens) (UniProt P21728). The experiment in a line: HTS Assay for Allosteric Agonists of the Human D1 Dopamine Receptor: Primary Screen for Agonists (AID 488981). Also: 0% is about no effect. A digest of the protocol: (§1)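 Calcium flux in an inducible, force-coupled HEK293 Trex D1 line (overnight at 30 C): agonist mode is the 180 s kinetic read after compound; potentiator mode is the following 180 s read after dopamine at EC20.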

For test [4] the target is unchanged. The experiment in a line: HTS Assay for Allosteric Agonists of the Human D1 Dopamine Receptor: Primary Screen for Potentiators (AID 488982). Also: 0% is about no effect. A digest of the protocol:
as §1

The target is the same in test [5]. As to the kind of experiment: HTS Assay for Allosteric Agonists of the Human D1 Dopamine Receptor: Primary Screen for Antagonists (AID 488983).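 Also: calcium flux response to an EC80 dopamine challenge measured with no-wash dye; % is scaled to controls: 0 for no effect and ±100 for the full control effect; nearly all actives have a fitted effect of over 65% in size.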 The gist of the method:
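Calcium flux readout, no-wash dye, inducible HEK293 T-REx D1 line (force-coupled). Compound added after 10 s baseline, 180 s kinetic read; then dopamine at EC80, further 180 s read.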

Test [6] in a line: Validation screen for small molecules that induce genotoxicity in human embryonic kidney (HEK293T) cells expressing luciferase-tagged ELG1 (AID 493106). Also: 0% is about no effect. A digest of the protocol:
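qHTS format; 2,000 HEK293T ELG1-luc cells/well; 23 nL compound via pin tool; 16 hr, 37 °C/5% CO2; ONE-Glo, 30 min RT; luminescence read.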

In test [7] the target is ATPase family AAA domain-containing protein 5 (Homo sapiens) (UniProt Q96QE3). The experiment in a line: Validation screen for small molecules that inhibit ELG1-dependent DNA repair in human embryonic kidney (HEK293T) cells expressing luciferase-tagged ELG1 (AID 493107).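 Also: cells co-treated with the DNA-damaging agent 5-fluorouridine alongside compound; series mostly up to about 46 µM; % is scaled to controls: 0 for no effect and ±100 for the full control effect; inhibitors lower the ELG1-luciferase luminescence signal; nearly all actives have a fitted effect of over 70% in size.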 The gist of the method:
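ELG1-luciferase HEK293T reporter; 5-fluorouridine + compound/DMSO, 16 hr, 37 °C, 5% CO2; ONE-Glo 30 min RT; luminescence read, qHTS format.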

The target of test [8] is Thyrotropin-releasing hormone receptor (Homo sapiens) (UniProt P34981). As to the kind of experiment: qHTS for Small Molecule Agonists and Allosteric Enhancers of Human TRH Receptor: Validation Screen for Agonists (AID 493127;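 active = calcium activation more than 3 SD above the typical response in the agonist read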;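 also: intracellular calcium rise by fluo-8 fluorescence before TRH EC20 addition; 0% is about no effect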). The conditions noted are these: TRH receptor agonist cell assay; at 2 µM; stronger effect = higher value. A digest of the protocol: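 Read-out: intracellular calcium release measured kinetically by FDSS (fluo-8, ex 480/em 530 nm), 1 reading/s after a 10-cycle baseline. TRHR cells, 2000/well, cultured 18 h at 33.5C, dye-loaded at room temp. Compound-evoked positive calcium signal flags agonists.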

Test [9] can be described thus: Nrf2 qHTS screen for inhibitors: Validation (AID 493153; active = well fitted inhibition curve with a large enough effect in the main read-out, with a control signal flat, not every such curve was filed as active). The conditions noted are these: Potency: luciferase luminescence; viability change: measured here: cytotoxicity max response. A digest of the protocol:
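Concentration-response test in A549 ARE_Fluc reporter cells (5% FBS OPTI-MEM), compound exposure 18-24 h at 37°C, 5% CO2. Cell viability measured first by CellTiter-Fluor fluorescence; ARE-driven luciferase luminescence then measured as Nrf2 activity.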

A short description of test [10]: qHTS for Inhibitors of Cell Surface uPA Generation: Validation Assay (AID 493164).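 Also: RAW 264.7 macrophage cells exposed to compound for 18 h; 0% is about no effect.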 A digest of the protocol:
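Compounds are titrated over seven points (2.45 nM–38.3 uM final) onto pre-plated RAW 264.7 cells and incubated for 18 h. Retained intracellular ATP, measured with ATP-Lite, indicates blocked lethal factor entry.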

In test [11] the target is Galactokinase (Homo sapiens) (UniProt P51570). As to the kind of experiment: qHTS Validation Assay for Inhibitors of Human Galactokinase (GALK) (AID 493189). Also: 0% is about no effect. The gist of the method:
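GALK (5 nM) with 35 uM ATP and 100 uM galactose in HEPES pH8.0, MgCl2, NaCl, DTT, BSA; 1 h at room temperature. Residual ATP read by Kinase-Glo Plus luminescence after 10 min.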

Test [12] in a line: Validation screen for small molecules that induce DNA re-replication in SW480 colon adenocarcinoma cells (AID 504364). Also: 0% is about no effect. A digest of the protocol:
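Read-out: total Hoechst intensity of nuclei by fluorescence scanning imager; hits raise the fraction of nuclei with elevated DNA content. Cells received compound for 48 hr at 37 C before a 40 min stain.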

Test [13] deals with Peptidyl-prolyl cis-trans isomerase NIMA-interacting 1 (Homo sapiens) (UniProt Q13526). As to the kind of experiment: qHTS Validation Assay to Find Inhibitors of Pin1 (AID 504536; active = well fitted inhibition curve with a large enough effect in the polarisation, with a control signal flat, not every such curve was filed as active; the % refers to the polarisation;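 also: 0% = full Pin1 enzyme wells and -100% = no-enzyme wells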). The gist of the method:
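Fluorescence polarization competition: compounds (titration) displace HiFluor-488-labeled Pin1-1b peptide from Pin1 (0.3 uM final) in pH 7.5 HEPES buffer with DTT, 10 min at room temperature; %Activity normalized to no-enzyme wells, curves fitted.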

Test [14] addresses phosphoglycerate mutase (Leishmania major) (UniProt Q4Q090). As to the kind of experiment: qHTS Validation Assay to Find Inhibitors of Phosphoglycerate Mutase (AID 504548). Also: series mostly up to about 58 µM; % is scaled to controls: 0 for no effect and ±100 for the full control effect. The conditions noted are these: Potency: inhibition qHTS. A digest of the protocol:
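Lm PGAM at 1.25 nM final with substrate in 100 mM TEA pH 7.6, 5 mM MgCl2, 0.01% Tween-20; 45 min at room temperature. Kinase-GloPlus added, 10 min, end-point luminescence read.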

Test [15] addresses Ubiquitin carboxyl-terminal hydrolase 1 (Homo sapiens) (UniProt O94782). The experiment in a line: Inhibitors of USP1/UAF1: Pilot qHTS (AID 504865). Also: nearly all actives have a fitted effect of over 35% in size. Also: potency is read from the fitted curve at half-maximal effect. The gist of the method: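 USP1/UAF1 complex (1nM) preincubated with compound 15 min at room temperature, then Ub-Rho substrate (150nM final) added. Fluorescence read kinetically at 480/540 nm, 6 reads every 60 seconds. Buffer: 50mM HEPES pH 7.8, 0.5mM EDTA, 0.1 mg/ml BSA, 1mM TCEP, 0.01% Tween-20.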

Test [16] in a line: qHTS for Inhibitors of ATXN expression: Validation of Cytotoxic Assay (AID 588349). Also: % is scaled to controls: 0 for no effect and ±100 for the full control effect. A digest of the protocol: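 Cytotoxicity counter-screen: HEK293 cells exposed to compound titrations, 72 hr, 37 degrees C. Read-out is intracellular ATP (CellTiter Glo luminescence) as a viability measure.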
In test [17] the target is Phosphoglycerate kinase, glycosomal (Trypanosoma brucei brucei) (UniProt P07378). As to the kind of experiment: qHTS Validation Assay to Find Inhibitors of Phosphoglycerate Kinase (AID 504547).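 Also: control wells lack PGK and mark full inhibition.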 A digest of the protocol:
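Luminescence end-point (Kinase-Glo Plus, 10 min) after a 60 min room-temperature coupled reaction. GAPDH at 100nM final supplies 1,3-BPG to PGK. Buffer: 100mM TEA pH 7.6, 5mM MgCl2, 0.01% Tween-20. Wells lacking PGK served as controls.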

The nature of test [18]: qHTS for Inhibitors of ATXN expression: Validation (AID 588378). Also: series mostly up to about 57 µM; % is scaled to controls: 0 for no effect and ±100 for the full control effect; nearly all actives have a fitted effect of over 75% in size. A digest of the protocol: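 Luminescence from an ATXN2-FFLuc reporter in HEK293 cells served as read-out after 24 h compound treatment at 37 degrees C; CellTiter-Fluor fluorescence was recorded first to assess viability.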

Records with an inconclusive call do not appear. The source made the active and inactive calls. Unless noted, calls follow the shape of the dose curve; as a rule, active = well fitted curve in the direction sought with a large enough effect; inconclusive = small, poorly fitted or top-dose-only effect, or another doubt; inactive = no such curve, though single readings can be large; an effect the other way counts as inactive or inconclusive.

Sequence of D(1A) dopamine receptor (Homo sapiens) (P21728 whole entry, looked up): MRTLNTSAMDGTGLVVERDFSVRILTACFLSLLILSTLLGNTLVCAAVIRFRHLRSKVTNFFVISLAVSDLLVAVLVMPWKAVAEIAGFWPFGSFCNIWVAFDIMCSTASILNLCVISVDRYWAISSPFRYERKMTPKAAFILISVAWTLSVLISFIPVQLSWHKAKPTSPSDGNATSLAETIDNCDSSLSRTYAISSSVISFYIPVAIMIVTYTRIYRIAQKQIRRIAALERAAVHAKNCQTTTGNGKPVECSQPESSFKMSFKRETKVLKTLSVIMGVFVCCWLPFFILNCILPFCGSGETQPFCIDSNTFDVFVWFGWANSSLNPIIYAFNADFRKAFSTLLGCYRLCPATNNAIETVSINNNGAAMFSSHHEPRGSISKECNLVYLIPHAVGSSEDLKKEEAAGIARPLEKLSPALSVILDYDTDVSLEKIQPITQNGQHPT
Sequence of phosphoglycerate mutase (Leishmania major) (Q4Q090 1-553): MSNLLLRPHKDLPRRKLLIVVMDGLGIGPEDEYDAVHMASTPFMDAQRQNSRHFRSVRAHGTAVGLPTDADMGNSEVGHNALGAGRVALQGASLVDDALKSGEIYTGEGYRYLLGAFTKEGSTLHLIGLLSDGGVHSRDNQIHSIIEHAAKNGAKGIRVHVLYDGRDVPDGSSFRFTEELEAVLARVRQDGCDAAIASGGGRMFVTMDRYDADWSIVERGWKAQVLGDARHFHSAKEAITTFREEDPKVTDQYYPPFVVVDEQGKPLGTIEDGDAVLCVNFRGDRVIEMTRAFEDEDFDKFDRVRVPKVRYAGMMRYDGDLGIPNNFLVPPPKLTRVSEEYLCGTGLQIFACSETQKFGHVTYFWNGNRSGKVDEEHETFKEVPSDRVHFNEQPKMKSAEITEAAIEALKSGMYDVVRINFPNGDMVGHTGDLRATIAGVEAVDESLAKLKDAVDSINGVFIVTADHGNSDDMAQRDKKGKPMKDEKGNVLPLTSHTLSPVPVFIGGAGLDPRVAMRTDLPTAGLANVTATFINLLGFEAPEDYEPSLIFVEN
Sequence of ATPase family AAA domain-containing protein 5 (Homo sapiens) (Q96QE3 whole entry, looked up, the tested form may be a part): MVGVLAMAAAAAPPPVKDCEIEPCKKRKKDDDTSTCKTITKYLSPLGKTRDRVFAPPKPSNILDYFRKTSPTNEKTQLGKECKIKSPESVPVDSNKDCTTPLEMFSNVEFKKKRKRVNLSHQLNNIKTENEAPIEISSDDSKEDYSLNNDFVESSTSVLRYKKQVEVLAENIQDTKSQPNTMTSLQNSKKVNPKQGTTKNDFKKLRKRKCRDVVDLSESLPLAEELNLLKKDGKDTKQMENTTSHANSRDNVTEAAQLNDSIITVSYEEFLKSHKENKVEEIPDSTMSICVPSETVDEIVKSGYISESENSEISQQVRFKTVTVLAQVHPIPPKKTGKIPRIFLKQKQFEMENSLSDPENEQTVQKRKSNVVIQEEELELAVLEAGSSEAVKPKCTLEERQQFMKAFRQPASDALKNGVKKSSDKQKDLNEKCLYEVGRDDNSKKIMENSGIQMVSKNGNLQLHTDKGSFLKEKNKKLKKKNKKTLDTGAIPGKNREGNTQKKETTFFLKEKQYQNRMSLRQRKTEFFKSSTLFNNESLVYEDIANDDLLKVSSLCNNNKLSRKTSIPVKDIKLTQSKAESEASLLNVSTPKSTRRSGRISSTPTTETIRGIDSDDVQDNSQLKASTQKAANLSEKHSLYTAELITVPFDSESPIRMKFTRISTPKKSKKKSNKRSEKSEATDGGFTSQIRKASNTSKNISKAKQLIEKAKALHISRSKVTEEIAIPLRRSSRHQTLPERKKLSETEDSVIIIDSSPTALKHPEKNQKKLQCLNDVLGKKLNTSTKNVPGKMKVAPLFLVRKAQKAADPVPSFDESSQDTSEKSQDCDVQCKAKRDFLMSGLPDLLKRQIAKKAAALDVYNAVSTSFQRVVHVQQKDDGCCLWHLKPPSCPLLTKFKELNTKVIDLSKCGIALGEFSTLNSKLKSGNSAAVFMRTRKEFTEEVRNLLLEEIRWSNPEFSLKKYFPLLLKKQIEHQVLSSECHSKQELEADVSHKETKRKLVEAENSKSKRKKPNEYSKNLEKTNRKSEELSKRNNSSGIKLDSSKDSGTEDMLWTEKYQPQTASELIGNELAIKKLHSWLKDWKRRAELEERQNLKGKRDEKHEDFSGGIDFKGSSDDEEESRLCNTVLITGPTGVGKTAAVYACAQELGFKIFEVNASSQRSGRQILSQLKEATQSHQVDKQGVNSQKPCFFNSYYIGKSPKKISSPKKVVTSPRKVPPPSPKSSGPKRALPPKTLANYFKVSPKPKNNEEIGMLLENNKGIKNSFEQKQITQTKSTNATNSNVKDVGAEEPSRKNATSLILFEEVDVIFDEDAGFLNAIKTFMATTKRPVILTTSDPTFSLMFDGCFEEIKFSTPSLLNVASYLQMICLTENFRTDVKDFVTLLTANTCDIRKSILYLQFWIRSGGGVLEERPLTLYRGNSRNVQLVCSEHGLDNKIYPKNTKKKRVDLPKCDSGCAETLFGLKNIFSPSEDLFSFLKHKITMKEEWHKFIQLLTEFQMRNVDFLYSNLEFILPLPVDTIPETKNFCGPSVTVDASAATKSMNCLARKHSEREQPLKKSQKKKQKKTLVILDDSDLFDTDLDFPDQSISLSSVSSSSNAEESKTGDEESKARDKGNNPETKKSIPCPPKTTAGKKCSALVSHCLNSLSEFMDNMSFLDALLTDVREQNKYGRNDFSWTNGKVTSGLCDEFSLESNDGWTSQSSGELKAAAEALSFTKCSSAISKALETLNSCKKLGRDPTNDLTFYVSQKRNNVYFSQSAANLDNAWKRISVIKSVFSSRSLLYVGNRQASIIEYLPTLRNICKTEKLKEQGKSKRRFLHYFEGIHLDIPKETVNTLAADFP
Sequence of Ubiquitin carboxyl-terminal hydrolase 1 (Homo sapiens) (O94782 whole entry, looked up): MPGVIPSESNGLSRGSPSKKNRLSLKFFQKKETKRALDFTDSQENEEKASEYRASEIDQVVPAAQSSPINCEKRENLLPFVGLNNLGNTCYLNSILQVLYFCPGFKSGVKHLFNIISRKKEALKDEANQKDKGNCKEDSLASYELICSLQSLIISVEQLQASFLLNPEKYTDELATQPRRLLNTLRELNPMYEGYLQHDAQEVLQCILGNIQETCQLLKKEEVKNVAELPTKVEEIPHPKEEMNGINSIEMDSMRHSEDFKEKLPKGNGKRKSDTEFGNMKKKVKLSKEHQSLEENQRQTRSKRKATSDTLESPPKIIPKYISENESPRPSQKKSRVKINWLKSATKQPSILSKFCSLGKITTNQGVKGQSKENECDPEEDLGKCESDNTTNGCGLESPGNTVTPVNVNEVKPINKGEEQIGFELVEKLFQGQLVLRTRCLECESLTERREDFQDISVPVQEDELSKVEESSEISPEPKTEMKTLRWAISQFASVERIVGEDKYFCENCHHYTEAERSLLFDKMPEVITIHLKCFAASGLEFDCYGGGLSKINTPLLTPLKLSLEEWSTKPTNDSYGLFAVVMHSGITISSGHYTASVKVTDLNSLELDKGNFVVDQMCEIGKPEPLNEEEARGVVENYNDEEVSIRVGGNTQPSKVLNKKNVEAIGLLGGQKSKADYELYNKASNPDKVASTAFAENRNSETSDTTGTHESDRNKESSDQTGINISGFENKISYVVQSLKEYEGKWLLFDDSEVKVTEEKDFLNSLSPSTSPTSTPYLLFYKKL
Sequence of Phosphoglycerate kinase, glycosomal (Trypanosoma brucei brucei) (P07378 whole entry, looked up): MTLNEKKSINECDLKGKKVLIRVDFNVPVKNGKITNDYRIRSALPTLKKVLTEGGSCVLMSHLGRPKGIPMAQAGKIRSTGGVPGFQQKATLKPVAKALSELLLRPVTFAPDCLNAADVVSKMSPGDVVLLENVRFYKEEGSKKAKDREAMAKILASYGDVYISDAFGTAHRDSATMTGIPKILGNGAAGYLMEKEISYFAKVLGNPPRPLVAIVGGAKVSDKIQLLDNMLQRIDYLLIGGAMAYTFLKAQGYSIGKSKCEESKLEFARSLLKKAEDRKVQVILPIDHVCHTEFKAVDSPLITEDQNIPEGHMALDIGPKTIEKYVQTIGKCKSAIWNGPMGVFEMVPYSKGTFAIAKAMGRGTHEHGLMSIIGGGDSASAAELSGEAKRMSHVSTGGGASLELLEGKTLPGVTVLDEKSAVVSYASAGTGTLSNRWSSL
Sequence of Thyrotropin-releasing hormone receptor (Homo sapiens) (P34981 whole entry, looked up): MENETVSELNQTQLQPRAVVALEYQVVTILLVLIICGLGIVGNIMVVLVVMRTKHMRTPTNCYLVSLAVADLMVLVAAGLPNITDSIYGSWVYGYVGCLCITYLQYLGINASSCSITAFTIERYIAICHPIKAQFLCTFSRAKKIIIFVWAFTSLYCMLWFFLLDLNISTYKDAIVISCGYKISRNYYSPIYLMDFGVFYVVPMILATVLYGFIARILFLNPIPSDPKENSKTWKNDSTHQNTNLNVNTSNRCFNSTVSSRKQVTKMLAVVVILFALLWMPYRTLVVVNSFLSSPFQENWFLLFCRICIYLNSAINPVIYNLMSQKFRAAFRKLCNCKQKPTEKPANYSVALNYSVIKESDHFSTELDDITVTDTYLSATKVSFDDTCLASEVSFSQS
Sequence of Peptidyl-prolyl cis-trans isomerase NIMA-interacting 1 (Homo sapiens) (Q13526 whole entry, looked up): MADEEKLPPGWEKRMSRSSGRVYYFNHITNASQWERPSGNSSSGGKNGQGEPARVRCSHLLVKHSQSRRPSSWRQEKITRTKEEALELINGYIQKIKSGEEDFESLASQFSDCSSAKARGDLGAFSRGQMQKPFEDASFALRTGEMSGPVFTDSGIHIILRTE
Sequence of Galactokinase (Homo sapiens) (P51570 whole entry, looked up): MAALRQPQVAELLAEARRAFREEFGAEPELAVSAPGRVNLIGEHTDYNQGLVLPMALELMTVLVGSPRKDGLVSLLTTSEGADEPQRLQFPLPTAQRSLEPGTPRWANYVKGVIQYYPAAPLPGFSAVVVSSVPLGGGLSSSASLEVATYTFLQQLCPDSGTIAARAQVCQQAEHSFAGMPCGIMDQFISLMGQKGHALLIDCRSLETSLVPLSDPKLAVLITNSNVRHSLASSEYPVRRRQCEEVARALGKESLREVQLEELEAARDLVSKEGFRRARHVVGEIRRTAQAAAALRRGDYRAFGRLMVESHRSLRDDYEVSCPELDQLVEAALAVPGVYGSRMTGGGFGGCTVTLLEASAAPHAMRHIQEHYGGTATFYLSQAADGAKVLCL

With `N#Cc1cc2nc(O)c(O)nc2cc1[N+](=O)[O-]`, the outcome in [1], in test [2] and in test [10] was inactive. Besides, the Potency entry in test [3], in [4], in [5], in [6], in test [7] and in test [9] was “inactive” in each case. Also, the Potency result in test [11], in test [12], in [13], in [14], in [15] and in test [16] was “inactive” in each case. Further, in test [8], the activation is -2.94% (inactive). In addition, the viability change in [9] was -8.54%.

Take `CC(=O)N[C@@H](Cc1c[nH]c2ccccc12)C(=O)OCc1cc(C(F)(F)F)cc(C(F)(F)F)c1`: the result in test [1] and in [2] was inactive. Further, the Potency entry in test [3], in test [4], in test [5], in [6], in [7] and in [9] was “inactive” each time. In addition, the Potency entry in [11], in [12], in test [13], in test [17], in test [14] and in test [16] was “inactive” throughout. The Potency entry in [18] is “inactive”. Besides, the activation in [8] was 2.62% (inactive). Also, the viability change in test [9] is 0.548%. In test [15], the Potency was 20 µM (active).

With `NC(N)=NC(N)=Nc1cccc(Cl)c1`, the outcome in test [1], in test [2] and in test [10] was inactive. Moreover, the Potency result in [3], in test [4], in [5], in [6], in [7] and in test [11] was “inactive” throughout. Also, the Potency result in [12], in test [13], in [17], in test [14], in test [15] and in test [16] was “inactive” each time. Moreover, the Potency result in test [18] is “inactive”. For the same compound, the activation in test [8] is 1.62% (inactive).

Take `O=C(O)C1=CCCN(CCON=C(c2ccccc2)c2ccccc2)C1`: the result in test [1] and in test [2] was inactive. In addition, the Potency result in test [3], in test [4], in test [5], in test [6], in test [7] and in test [9] was “inactive” in each case. Moreover, the Potency result in test [11], in [12], in test [13], in [17], in test [14] and in test [15] was “inactive” in each case. Besides, the Potency result in [16] and in test [18] was “inactive” in each case. The activation in test [8] is -3% (inactive). Also, in test [9], the viability change amounted to 4.51%.

Consider `CC(=O)NNC(=O)N1Cc2ccccc2Oc2ccc(Cl)cc21`, for which the result in test [1], in [2] and in test [10] was inactive. Also, the Potency entry in [3], in [4], in [5], in test [6], in test [7] and in test [11] was “inactive” each time. For the same compound, the Potency result in [12], in [13], in test [14], in [15], in [16] and in test [18] was “inactive” each time. Further, the activation in [8] was 0.562% (inactive).

With `O=C(O)/C=C/c1cnc[nH]1`, the result in [1] and in test [2] was inactive. Besides, the Potency entry in test [3], in test [4], in test [5], in test [6], in [7] and in test [9] was “inactive” throughout. For the same compound, the Potency result in test [11], in test [12], in test [13], in test [14], in test [15] and in [18] was “inactive” each time. Besides, the activation in [8] is -0.125% (inactive). The viability change in test [9] was -12.4%.

As to `CC(N)(C(=O)O)c1ccc(C(=O)O)cc1` (stereo not drawn), the result in [1], in test [2] and in test [10] was inactive. Also, the Potency result in test [3], in test [4], in test [5], in test [6], in test [7] and in test [9] was “inactive” throughout. For the same compound, the Potency result in test [11], in test [12], in [17], in [14], in test [15] and in test [16] was “inactive” each time. Moreover, the Potency entry in test [18] is “inactive”. The activation in [8] was 1.12% (inactive). Also, the viability change in test [9] is 1.94%.

As to `Nn1nnc2ccccc21`, the outcome in test [1] and in [2] was inactive. The Potency result in test [3], in test [4], in test [5], in test [6], in test [7] and in test [9] was “inactive” throughout. In addition, the Potency result in [11], in test [12], in test [13], in test [17], in test [14] and in [15] was “inactive” throughout. Also, the Potency entry in test [16] and in test [18] was “inactive” in each case. The activation in [8] was 1.12% (inactive). The viability change in test [9] is -0.567%.

Values taken from PubChem BioAssay (NCATS).
